Measured values taken from PubChem BioAssay (EPA / NIEHS).
Inconclusive results are not listed. More than one record can exist for a structure, and the calls need not agree. Activity calls are given as the source filed them. How the source made its calls, unless noted: active means hit-call score of the fitted dose curve at least 0.9, where 1 is the maximum; inconclusive means response in the unintended direction; inactive means score below 0.9.

Assays:
[1] = target: Sodium channel protein type 1 subunit alpha (Rattus norvegicus) (UniProt P04774); assay: NVS_IC_rNaCh_site2: NovaScreen (NVS) Ion Channel Assay for rat Sodium Channel, Site 2 (NaCh) (AID 2283322);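 further: hit means loss of radioligand binding signal relative to DMSO so AC50 marks displacement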
How it was run: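 Membranes: rat forebrain. Format: competitive radioligand displacement, filter separation, scintillation readout, 1 h exposure. Primary screen in duplicate at 25 uM; actives retested in concentration series.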

[2] = target: human Serotonin, 5-Hydroxytryptamine Receptor 3 (5HT3), HTR3A (gene 3359) (UniProt P46098); assay: NVS_LGIC_h5HT3: NovaScreen (NVS) Ligand-Gated Ion Channel Assay for human Serotonin, 5-Hydroxytryptamine Receptor 3 (5HT3) (AID 2283325)
How it was run: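 Radioligand displacement binding to human 5-HT3 from HEK293 membranes, read by filter-based scintillation counting after 1 h. Screen at 25 uM in duplicate; chemicals passing threshold were retested in concentration-response up to 50 uM.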

[3] = target: rat Glutamate, NMDA Agonist Site (GluNMDA), Grin1 (gene 24408) (UniProt P35439); assay: NVS_LGIC_rGluNMDA_Agonist: NovaScreen (NVS) Ligand-Gated Ion Channel Assay for rat Glutamate, NMDA Agonist Site (GluNMDA) (AID 2283327)
How it was run: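 Rat forebrain membranes, radioligand binding in the agonist-site protocol; 1 h after dosing; filter-based scintillation counting. Single-concentration duplicate screen at 25 uM, then concentration-response up to 50 uM for actives; gain-of-signal vs DMSO.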

[4] = target: Voltage-gated inwardly rectifying potassium channel KCNH2 (Homo sapiens) (UniProt Q12809); assay: NVS_IC_hKhERGCh: NovaScreen (NVS) Ion Channel Assay for human Potassium Channel ERG (KhERGCh) (AID 2283333)
How it was run: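 Cell-free radioligand competition binding on hERG protein extracted from CHO cells, read by filter-based scintillation counting 0.75 h after dosing. Primary screen at 25 uM in duplicate, actives followed in concentration series. Signal loss fitted versus DMSO.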

[5] = NVS_IC_rCaBTZCHL: NovaScreen (NVS) Ion Channel Assay for Calcium Channel, Type L, Benzothiazepine Site (CaBTZCHL) (AID 2283337)
How it was run: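 Scintillation counting of filter-bound radioligand gave the read-out, with reduced binding versus DMSO scored as activity. Membranes came from rat cortex and were read 1.5 h after compound addition. Chemicals were screened first in duplicate at 25 uM.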

[6] = target: bovine Gamma-Aminobutyric Acid Type A Receptor Agonist (GABAR Agonist), GABRA1 (gene 780973) (UniProt P08219); assay: NVS_LGIC_bGABAR_Agonist: NovaScreen (NVS) Ligand-Gated Ion Channel Assay for bovine Gamma-Aminobutyric Acid Type A Receptor Agonist (GABAR Agonist) (AID 2283338)
How it was run: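 Radioligand binding to bovine cerebellar membranes in agonist format, read by filter-based scintillation counting after 1 h. Primary screen in duplicate at 25 uM, with actives followed in concentration series. Gain of signal versus DMSO.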

[7] = target: rat Glutamate, MK-801 Agonist Site (GluNMDA_MK801), Grin1 (gene 24408) (UniProt P35439); assay: NVS_LGIC_rGluNMDA_MK801_Agonist: NovaScreen (NVS) Ligand-Gated Ion Channel Assay for rat Glutamate, MK-801 Agonist Site (GluNMDA_MK801) (AID 2283340)
How it was run: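 Radioligand binding at MK-801 site in rat forebrain membranes, 1.5 h incubation, filter-based scintillation counting. Initially 25 uM in duplicate; actives then run in concentration-response up to 50 uM, fitted for gain of signal versus DMSO.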

[8] = NVS_IC_rCaDHPRCh_L: NovaScreen (NVS) Ion Channel Assay for rat Calcium Channel, Type L, Dihydropyridine Site (CaDHPRCh_L) (AID 2283320)
How it was run: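 Radioligand binding to dihydropyridine site on rat cortical membranes, filter-based scintillation counting, 1 h after dosing. Screened in duplicate at 25 uM; actives rerun in concentration-response up to 50 uM. Loss of signal versus DMSO baseline.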

[9] = target: rat Gamma-Aminobutyric Acid Type A Receptor, Non-Selective (GABAR-NonSelective), Gabra1 (gene 29705) (UniProt P62813); assay: NVS_LGIC_rGABAR_NonSelective: NovaScreen (NVS) Ligand-Gated Ion Channel Assay for rat Gamma-Aminobutyric Acid Type A Receptor, Non-Selective (GABAR-NonSelective) (AID 2283326)
How it was run: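 Radioligand displacement on rat whole-brain extract, 1 h, filter scintillation readout; signal loss fitted versus DMSO. Primary screen in duplicate at 25 uM; hits (e.g. ≥30% inhibition) retested in concentration-response up to 50 uM.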

[10] = target: rat Glycine Receptor, Strychnine-sensitive (GlyRStrySens), Glra1 (gene 25674) (UniProt P07727); assay: NVS_LGIC_rGlyRStrySens: NovaScreen (NVS) Ligand-Gated Ion Channel Assay for rat Glycine Receptor, Strychnine-sensitive (GlyRStrySens) (AID 2283341)
How it was run: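 Radioligand displacement on rat spinal cord membranes, 1 hr, filter scintillation read-out. Single-concentration duplicate screen at 25 uM; chemicals meeting threshold (e.g., 30% inhibition) rerun in concentration-response up to 50 uM. Loss of binding fitted versus DMSO.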

[11] = target: human Peripheral-type Benzodiazepine Receptor (PBR), TSPO (gene 706) (UniProt P30536); assay: NVS_MP_hPBR: NovaScreen (NVS) Membrane Protein Assay for human Peripheral-type Benzodiazepine Receptor (PBR) (AID 2283331);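 further: hits reduce radioligand binding relative to DMSO baseline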
How it was run: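 Human colonic cell membranes were incubated with test chemical for 1 hour; radioligand binding was measured by filter-based scintillation counting. Primary screen ran in duplicate at 25 uM, with actives followed in concentration series; loss of signal versus DMSO baseline.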

[12] = target: rat Peripheral-type Benzodiazepine Receptor (PBR), Tspo (gene 24230) (UniProt P16257); assay: NVS_MP_rPBR: NovaScreen (NVS) Membrane Protein Assay for rat Peripheral-type Benzodiazepine Receptor (PBR) (AID 2283335)
How it was run: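 Rat kidney membranes; radioligand binding with displacement, filter-based scintillation counting, 1 h incubation. Primary screen in duplicate at 25 uM, actives followed in concentration series; loss of binding vs DMSO.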

[13] = target: rat Glutamate, AMPA Site (AMPA), Gria1 (gene 50592) (UniProt P19490); assay: NVS_LGIC_rAMPA: NovaScreen (NVS) Ligand-Gated Ion Channel Assay for rat Glutamate, AMPA Site (AMPA) (AID 2283324)
How it was run: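 Rat forebrain membranes; radioligand binding read 1 h after dosing by filtration and scintillation counting. Duplicate single-point screen at 25 uM, then concentration-response to 50 uM for threshold hits (e.g. 30% inhibition); loss of signal vs DMSO.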

NCBI gene 24521 = assay: NVS_IC_rKATPCh: NovaScreen (NVS) Ion Channel Assay for rat Potassium Channel, ATP-Sensitive (KATPCh) (AID 2283319)
How it was run: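 Rat cortical membranes; radioligand binding at ATP-sensitive K channel site, filter-based scintillation counting 2 h after dosing. Single-point duplicate screen at 25 uM, hits rerun in concentration-response up to 50 uM; loss of signal versus DMSO.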

[14] = target: rat Thyrotropin Releasing Hormone Receptor (TRH), Trhr (gene 25570) (UniProt Q01717); assay: NVS_GPCR_rTRH: NovaScreen (NVS) G Protein-Coupled Receptor Assay for rat Thyrotropin Releasing Hormone Receptor (TRH) (AID 2283329);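 further: hit means lower bound tracer signal versus DMSO baseline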
How it was run: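 Cell-free radioligand binding on rat forebrain membranes; bound tracer measured by filter-based scintillation counting 4 hours after dosing. Loss of signal versus DMSO baseline indicates displacement; primary screen at 25 uM in duplicate, actives then run in concentration series.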

[15] = target: bovine Gamma-Aminobutyric Acid Type A Receptor BDZ, alpha 5 site (GABARa5), GABRA5 (gene 523515) (UniProt Q08E50); assay: NVS_LGIC_bGABARa5: NovaScreen (NVS) Ligand-Gated Ion Channel Assay for bovine Gamma-Aminobutyric Acid Type A Receptor BDZ, alpha 5 site (GABARa5) (AID 2283323)
How it was run: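 Radioligand competitive displacement binding on bovine hippocampal membranes, read 1 hr after dosing by filter-based scintillation counting. Primary screen at 25 uM in duplicate; actives (e.g. ≥30% inhibition) then run in concentration-response up to 50 uM.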

[16] = target: Glutamate receptor ionotropic, kainate 1 (Rattus norvegicus) (UniProt P22756); assay: NVS_IC_rKAR: NovaScreen (NVS) Ion Channel Assay for rat Kainic Acid Receptors (KAR) (AID 2283334; active means hit-call score of the fitted dose curve at least 0.9, where 1 is the maximum; inactive means score below 0.9)
How it was run: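 Radioligand displacement binding using rat forebrain membranes, 1 h incubation, filter-based scintillation counting. Screened in duplicate at 25 uM, with actives retested in concentration-response up to 50 uM; fitted against DMSO.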

Sequence of rat Peripheral-type Benzodiazepine Receptor (PBR), Tspo (gene 24230) (P16257 whole entry, looked up): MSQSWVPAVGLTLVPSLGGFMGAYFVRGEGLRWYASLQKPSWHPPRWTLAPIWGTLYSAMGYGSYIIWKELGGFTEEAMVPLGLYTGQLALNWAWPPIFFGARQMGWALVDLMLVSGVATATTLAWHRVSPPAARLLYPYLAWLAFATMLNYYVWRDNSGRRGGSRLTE
Sequence of bovine Gamma-Aminobutyric Acid Type A Receptor Agonist (GABAR Agonist), GABRA1 (gene 780973) (P08219 whole entry, looked up): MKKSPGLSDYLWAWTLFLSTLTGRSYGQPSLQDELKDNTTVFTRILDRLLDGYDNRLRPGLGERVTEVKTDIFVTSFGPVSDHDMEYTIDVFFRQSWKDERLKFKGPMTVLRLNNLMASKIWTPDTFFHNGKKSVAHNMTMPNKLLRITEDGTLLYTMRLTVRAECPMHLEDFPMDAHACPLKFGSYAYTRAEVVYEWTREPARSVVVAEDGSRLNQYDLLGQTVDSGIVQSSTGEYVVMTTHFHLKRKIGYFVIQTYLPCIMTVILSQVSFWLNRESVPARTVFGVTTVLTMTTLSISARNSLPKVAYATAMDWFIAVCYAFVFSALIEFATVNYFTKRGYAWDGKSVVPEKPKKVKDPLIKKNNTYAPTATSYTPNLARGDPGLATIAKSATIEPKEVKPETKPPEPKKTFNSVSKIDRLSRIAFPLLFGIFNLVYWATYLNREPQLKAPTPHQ
Sequence of rat Glycine Receptor, Strychnine-sensitive (GlyRStrySens), Glra1 (gene 25674) (P07727 whole entry, looked up): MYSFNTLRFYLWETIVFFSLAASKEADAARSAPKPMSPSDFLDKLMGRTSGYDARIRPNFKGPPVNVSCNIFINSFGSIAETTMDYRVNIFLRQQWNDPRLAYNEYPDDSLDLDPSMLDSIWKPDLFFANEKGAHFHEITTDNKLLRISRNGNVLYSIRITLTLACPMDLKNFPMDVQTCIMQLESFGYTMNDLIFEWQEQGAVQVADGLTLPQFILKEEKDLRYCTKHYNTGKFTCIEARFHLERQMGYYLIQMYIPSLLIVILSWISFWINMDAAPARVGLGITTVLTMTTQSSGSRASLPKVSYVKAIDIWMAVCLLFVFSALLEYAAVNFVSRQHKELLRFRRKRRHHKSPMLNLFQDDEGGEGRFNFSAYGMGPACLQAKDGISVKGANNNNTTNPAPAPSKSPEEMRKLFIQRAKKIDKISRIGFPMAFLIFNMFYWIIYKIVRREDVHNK
Sequence of Voltage-gated inwardly rectifying potassium channel KCNH2 (Homo sapiens) (Q12809 whole entry, looked up): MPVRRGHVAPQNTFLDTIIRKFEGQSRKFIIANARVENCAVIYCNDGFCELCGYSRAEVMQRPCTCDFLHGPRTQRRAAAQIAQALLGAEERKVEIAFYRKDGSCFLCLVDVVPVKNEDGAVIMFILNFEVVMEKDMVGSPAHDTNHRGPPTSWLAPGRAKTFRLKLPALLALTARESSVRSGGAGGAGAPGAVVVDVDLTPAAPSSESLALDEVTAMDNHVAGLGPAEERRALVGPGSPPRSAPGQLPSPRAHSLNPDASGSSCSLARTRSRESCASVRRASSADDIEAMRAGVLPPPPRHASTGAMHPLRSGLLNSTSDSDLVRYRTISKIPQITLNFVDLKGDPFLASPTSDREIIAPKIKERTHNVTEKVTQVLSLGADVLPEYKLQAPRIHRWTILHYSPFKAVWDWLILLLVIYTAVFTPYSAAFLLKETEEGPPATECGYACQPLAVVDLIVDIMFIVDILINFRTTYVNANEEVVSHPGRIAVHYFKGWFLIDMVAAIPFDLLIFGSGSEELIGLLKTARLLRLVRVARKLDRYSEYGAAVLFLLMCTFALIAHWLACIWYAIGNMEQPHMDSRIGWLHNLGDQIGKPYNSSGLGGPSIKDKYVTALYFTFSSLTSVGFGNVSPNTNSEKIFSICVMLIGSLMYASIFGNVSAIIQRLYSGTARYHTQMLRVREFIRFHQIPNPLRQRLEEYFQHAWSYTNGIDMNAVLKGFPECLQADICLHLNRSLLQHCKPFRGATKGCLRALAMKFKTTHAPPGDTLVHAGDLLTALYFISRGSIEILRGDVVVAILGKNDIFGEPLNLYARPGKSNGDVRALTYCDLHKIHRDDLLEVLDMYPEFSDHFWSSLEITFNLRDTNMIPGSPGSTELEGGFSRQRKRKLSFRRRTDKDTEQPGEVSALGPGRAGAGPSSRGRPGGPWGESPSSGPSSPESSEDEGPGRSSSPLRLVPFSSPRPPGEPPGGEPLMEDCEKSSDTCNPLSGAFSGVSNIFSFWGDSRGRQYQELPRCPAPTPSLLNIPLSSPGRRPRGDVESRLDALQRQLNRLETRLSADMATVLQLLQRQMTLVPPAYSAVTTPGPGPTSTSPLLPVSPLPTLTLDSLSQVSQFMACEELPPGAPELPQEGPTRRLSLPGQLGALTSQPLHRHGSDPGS
Sequence of human Peripheral-type Benzodiazepine Receptor (PBR), TSPO (gene 706) (P30536 whole entry, looked up): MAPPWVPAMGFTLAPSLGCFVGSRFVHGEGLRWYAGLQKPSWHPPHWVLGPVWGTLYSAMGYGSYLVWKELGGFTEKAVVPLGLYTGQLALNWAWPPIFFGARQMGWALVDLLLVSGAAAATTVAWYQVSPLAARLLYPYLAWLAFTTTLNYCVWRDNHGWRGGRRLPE
Sequence of rat Glutamate, AMPA Site (AMPA), Gria1 (gene 50592) (P19490 whole entry, looked up): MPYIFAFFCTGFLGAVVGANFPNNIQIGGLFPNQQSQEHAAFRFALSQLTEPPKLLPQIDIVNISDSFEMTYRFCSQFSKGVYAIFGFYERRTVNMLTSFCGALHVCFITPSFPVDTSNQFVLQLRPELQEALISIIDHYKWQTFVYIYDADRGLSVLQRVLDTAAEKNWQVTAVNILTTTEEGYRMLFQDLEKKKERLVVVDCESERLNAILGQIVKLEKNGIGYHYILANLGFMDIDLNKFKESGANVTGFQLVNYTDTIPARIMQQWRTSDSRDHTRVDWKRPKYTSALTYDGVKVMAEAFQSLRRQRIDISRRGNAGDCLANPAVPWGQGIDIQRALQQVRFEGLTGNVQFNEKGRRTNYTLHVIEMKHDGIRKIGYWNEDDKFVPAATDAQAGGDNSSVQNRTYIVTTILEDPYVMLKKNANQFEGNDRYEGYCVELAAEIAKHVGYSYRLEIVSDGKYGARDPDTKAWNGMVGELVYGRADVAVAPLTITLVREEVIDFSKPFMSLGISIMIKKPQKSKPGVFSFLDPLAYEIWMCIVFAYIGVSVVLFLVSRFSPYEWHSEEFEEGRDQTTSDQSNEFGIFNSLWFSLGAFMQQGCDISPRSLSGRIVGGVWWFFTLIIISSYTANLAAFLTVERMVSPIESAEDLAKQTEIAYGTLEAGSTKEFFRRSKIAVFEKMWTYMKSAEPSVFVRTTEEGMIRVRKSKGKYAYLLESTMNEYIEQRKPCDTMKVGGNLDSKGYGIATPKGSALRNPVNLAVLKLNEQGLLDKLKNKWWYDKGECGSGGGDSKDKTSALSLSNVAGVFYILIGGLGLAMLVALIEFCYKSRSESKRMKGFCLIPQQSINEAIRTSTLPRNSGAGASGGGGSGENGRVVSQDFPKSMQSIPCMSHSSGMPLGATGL
Sequence of human Serotonin, 5-Hydroxytryptamine Receptor 3 (5HT3), HTR3A (gene 3359) (P46098 whole entry, looked up): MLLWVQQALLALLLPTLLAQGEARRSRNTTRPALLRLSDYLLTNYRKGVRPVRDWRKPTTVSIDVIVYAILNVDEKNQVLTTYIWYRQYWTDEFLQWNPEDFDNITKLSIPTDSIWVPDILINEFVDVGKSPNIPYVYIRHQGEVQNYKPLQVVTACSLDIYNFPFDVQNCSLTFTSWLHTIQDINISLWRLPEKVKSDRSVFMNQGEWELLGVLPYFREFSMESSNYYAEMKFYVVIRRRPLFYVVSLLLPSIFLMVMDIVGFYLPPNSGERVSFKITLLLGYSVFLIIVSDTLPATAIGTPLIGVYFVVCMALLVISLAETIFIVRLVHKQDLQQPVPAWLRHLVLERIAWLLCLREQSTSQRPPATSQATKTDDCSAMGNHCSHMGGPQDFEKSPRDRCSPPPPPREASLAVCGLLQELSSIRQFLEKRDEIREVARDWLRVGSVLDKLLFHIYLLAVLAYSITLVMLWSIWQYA
Sequence of rat Gamma-Aminobutyric Acid Type A Receptor, Non-Selective (GABAR-NonSelective), Gabra1 (gene 29705) (P62813 whole entry, looked up): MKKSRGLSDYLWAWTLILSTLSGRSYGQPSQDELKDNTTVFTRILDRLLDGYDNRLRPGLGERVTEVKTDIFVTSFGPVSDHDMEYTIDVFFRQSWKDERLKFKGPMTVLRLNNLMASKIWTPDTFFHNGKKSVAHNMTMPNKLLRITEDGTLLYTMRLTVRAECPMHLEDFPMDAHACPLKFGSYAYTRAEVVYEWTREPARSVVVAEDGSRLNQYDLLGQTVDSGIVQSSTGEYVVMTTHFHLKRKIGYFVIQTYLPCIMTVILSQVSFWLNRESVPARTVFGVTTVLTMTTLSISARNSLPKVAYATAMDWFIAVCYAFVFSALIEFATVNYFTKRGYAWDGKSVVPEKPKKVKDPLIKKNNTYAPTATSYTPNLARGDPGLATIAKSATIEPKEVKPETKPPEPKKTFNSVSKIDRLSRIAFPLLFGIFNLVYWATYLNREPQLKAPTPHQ
Sequence of bovine Gamma-Aminobutyric Acid Type A Receptor BDZ, alpha 5 site (GABARa5), GABRA5 (gene 523515) (Q08E50 whole entry, looked up): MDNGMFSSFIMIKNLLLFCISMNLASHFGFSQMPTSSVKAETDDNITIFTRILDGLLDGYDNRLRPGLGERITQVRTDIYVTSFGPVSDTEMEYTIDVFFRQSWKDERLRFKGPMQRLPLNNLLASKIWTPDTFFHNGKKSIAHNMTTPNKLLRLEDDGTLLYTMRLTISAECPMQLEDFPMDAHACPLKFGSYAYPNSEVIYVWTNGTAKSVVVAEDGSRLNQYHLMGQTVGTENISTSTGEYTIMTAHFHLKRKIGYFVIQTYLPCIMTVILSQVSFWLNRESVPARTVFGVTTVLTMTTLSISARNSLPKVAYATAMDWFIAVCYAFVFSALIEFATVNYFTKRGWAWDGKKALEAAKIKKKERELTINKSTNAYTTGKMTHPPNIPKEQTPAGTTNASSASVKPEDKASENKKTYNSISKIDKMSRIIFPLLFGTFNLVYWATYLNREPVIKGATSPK

CN(C)CCCN1c2ccccc2Sc2ccc(Cl)cc21
AC50 [1]: 1.96 µM (active) | AC50 [2]: 25 µM (active) | AC50 [3]: 25 µM (active) | AC50 [4]: 10.4 µM (active) | AC50 [5]: 2.52 µM (active) | outcome [6]: inactive | AC50 [7]: 25 µM (active)

CSc1ccc(Oc2ccc(S(N)(=O)=O)cc2CN(C)C)cc1C
AC50 [8]: 8.08 µM (active) | AC50 [1]: 13.5 µM (active) | outcome [2]: inactive | AC50 [9]: 10.3 µM (active) | outcome [4]: inactive | AC50 [5]: 10.1 µM (active) | AC50 [6]: 38.8 µM (active) | outcome [10]: inactive

O=C(N[C@@H](c1ccccc1)[C@@H]1CCCCN1)c1cccc(C(F)(F)F)c1Cl
AC50 [1]: 1.27 µM (active) | AC50 [11]: 17.9 µM (active) | AC50 [4]: 32.9 µM (active) | AC50 [12]: 25 µM (active) | AC50 [5]: 0.967 µM (active)

NC(=Nc1ccccc1)Nc1ccccc1
outcome [1]: inactive | outcome [3]: inactive | AC50 [5]: 40.6 µM (active)

CCCCC(CC)COP(=O)(OCC(CC)CCCC)OCC(CC)CCCC (stereo not given)
outcome [1]: inactive | outcome [13]: inactive

O=Cc1ccccc1C=O
AC50 [13]: 13.5 µM (active)

CCN(CC)CCOc1ccc(C(=C(Cl)c2ccccc2)c2ccccc2)cc1
AC50 [1]: 1.99 µM (active) | AC50 [11]: 0.672 µM (active) | outcome [11]: inactive | AC50 [5]: 1.02 µM (active) | outcome [10]: inactive

Cc1cc(Cc2ccc(N)c(C)c2)ccc1N
outcome (NCBI gene 24521): inactive | outcome [14]: inactive | outcome [11]: inactive | outcome [12]: inactive

CCc1nc(N)nc(N)c1-c1ccc(Cl)cc1
AC50 [1]: 3.65 µM (active) | AC50 [9]: 0.0648 µM (active) | outcome [12]: inactive | AC50 [5]: 8.32 µM (active) | AC50 [6]: 8.29 µM (active) | AC50 [10]: 2.7 µM (active)

COc1ccc(C(=O)Nc2nc3ccccc3c(NCc3ccccc3)c2C#N)cc1
outcome [15]: inactive

CCC(C)N(C)C(=O)c1cc2ccccc2c(-c2ccccc2Cl)n1 (stereo not given)
outcome [15]: inactive | outcome [16]: inactive | AC50 [5]: 9.12 µM (active)
